Active and inactive are the calls of the source. Unless noted, how the calls were made is not given here.
What was measured:
[1] = tested on: Wnt5a (protein binding on small-molecule microarray); test: small molecules binding Wnt5a protein – biophysical, small-molecule microarray, 635/667 nm fluorescence, primary screen (AID 1142); conditions: 635 nm fluorescence, higher = more signal;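 further: fluorescence read at 667 nm with signal to noise per printed feature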
[2] = ATP-based viability of Huh7 replicon cells – cell-based, CellTiter-Glo luminescence, basal, 48 h, cytotoxicity control for HCV replication inhibitor project, primary screen (AID 1143); conditions: higher = more signal, called active from +8 up or from −8 down;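 further: Huh7 hepatoma cells carrying a hepatitis C replication reporter with no stimulus; test concentration not given here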
[3] = Pseudomonas biofilm growth suppression – PAO1 strain, BacTiter-Glo luminescence, LB-PBS, primary screen (AID 1144); conditions: P. aeruginosa PAO1 biofilm, 12 h, higher = more signal
[4] = basal CRE-LacZ reporter activity in PC12 – cell-based, unstimulated, primary screen (AID 1145); conditions: no forskolin, luminescence, 4.5 h, higher = more signal, called active from +8 up or from −8 down
[5] = forskolin-driven CRE-LacZ activity in PC12 – cell-based, CRE-LacZ reporter, forskolin-stimulated, primary screen (AID 1146); conditions: luminescence, 4.5 h, higher = more signal, called active from +8 up or from −8 down;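 further: PC12 cells with 6xCRE LacZ reporter stimulated by forskolin 10 µM; beta-galactosidase reporter signal reflecting CREB driven transcription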
[6] = target: Streptavidin (Streptomyces avidinii) (UniProt P22629); test: compounds binding control protein streptavidin – biophysical, small-molecule microarray, 635/667 nm fluorescence, artefact control for SMM compound annotation, primary screen (AID 1147); conditions: higher = more signal;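 further: signal reflects streptavidin binding to arrayed compounds as a control protein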
Sequence of Streptavidin (Streptomyces avidinii) (P22629 whole entry, looked up): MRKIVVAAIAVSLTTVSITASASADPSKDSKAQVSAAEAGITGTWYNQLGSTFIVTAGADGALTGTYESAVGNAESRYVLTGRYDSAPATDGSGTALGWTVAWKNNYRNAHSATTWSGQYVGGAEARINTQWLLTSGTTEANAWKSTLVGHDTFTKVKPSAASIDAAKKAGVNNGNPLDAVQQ

[7] = probe aInhba binding on compound microarray – biochemical, small-molecule microarray, 635/667 nm fluorescence, primary screen (AID 1148); conditions: higher = more signal;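 further: score merges 667nm spot fluorescence with signal-to-noise for antibody binding to printed compounds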
Torsin-1A (Homo sapiens) [8] = target: Torsin-1A (Homo sapiens) (UniProt O14656); test: TOR1A wild-type binding on microarray – cell lysate, small-molecule microarray, lysate, 635/667 nm, primary screen (AID 1149); conditions: COS7 hTOR1A-WT lysate, 635 nm fluorescence, higher = more signal
Sequence of Torsin-1A (Homo sapiens) (O14656 whole entry, looked up): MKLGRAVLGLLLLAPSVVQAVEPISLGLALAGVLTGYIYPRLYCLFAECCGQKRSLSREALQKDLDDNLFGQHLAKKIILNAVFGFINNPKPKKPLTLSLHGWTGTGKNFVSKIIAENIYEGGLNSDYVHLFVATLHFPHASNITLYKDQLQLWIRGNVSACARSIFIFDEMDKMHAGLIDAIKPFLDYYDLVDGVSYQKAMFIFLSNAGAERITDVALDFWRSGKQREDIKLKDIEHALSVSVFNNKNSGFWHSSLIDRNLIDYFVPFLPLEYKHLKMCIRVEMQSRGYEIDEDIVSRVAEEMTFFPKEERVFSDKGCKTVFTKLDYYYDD

Torsin-1A (Homo sapiens) [9] = target: Torsin-1A (Homo sapiens) (UniProt O14656); test: torsin A mutant lysate binding on microarrays – cell lysate, small-molecule microarray, COS7 lysate, 635/667 nm fluorescence, primary screen (AID 1150); conditions: COS7 hTOR1A mutant lysate, 635 nm fluorescence, higher = more signal;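 further: score pools 667 nm emission and signal to noise measuring lysate protein binding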
[10] = tested on: Sonic hedgehog protein (Shh); test: Sonic hedgehog microarray binding compounds – biochemical, small-molecule microarray, 635/667 nm fluorescence, primary screen (AID 1151); conditions: 635 nm fluorescence, higher = more signal;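 further: Shh protein binding to compounds spotted on small-molecule microarray slides; score combines spot fluorescence intensity with signal-to-noise across triplicate slides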

| Structure (SMILES) | composite z-score [1] | z-score [2] | z-score [3] | z-score [4] | z-score [5] | composite z-score [6] | composite z-score [7] | composite z-score (Torsin-1A (Homo sapiens) [8]) | composite z-score (Torsin-1A (Homo sapiens) [9]) | composite z-score [10] |
| --- | --- | --- | --- | --- | --- | --- | --- | --- | --- | --- |
| Cc1ccc(N2C(=O)c3ccccc3[C@](C)(C(=O)NCC(C)C)[C@@H]2c2ccc(CO)cc2)nc1 | -0.116 | 0.985 (inactive) | -0.309 (inactive) | -0.0888 (inactive) | -0.002 (inactive) | -1.12 | -0.147 | -0.458 | -1.26 | -0.656 |
| COc1ccc(-c2cc3c(c(-c4ccccc4)n2)[Si](C(C)C)(C(C)C)O[C@H]3c2ccccc2)cn1 | 0.436 | 0.0834 (inactive) | 0.0798 (inactive) | 0.0035 (inactive) | 0.411 (inactive) | -0.207 | -0.0403 | 0.363 | -0.0308 | 0.82 |
| CCCCCCc1nc(-c2cc(C)c(OC)c(C)c2)cc2c1[Si](C(C)C)(C(C)C)O[C@H]2c1ccccc1 | -0.452 | -0.59 (inactive) | 0.368 (inactive) | -0.244 (inactive) | -0.272 (inactive) | 0.0741 | -0.121 | -1.48 | -1.07 | -0.162 |
| CCC#CCN(Cc1ccccc1Br)[C@H](/C=C/c1ccccc1)[C@@H](O)Cc1ccccc1 | -0.659 | -1.45 (inactive) | 0.282 (inactive) | 2.94 (inactive) | 0.272 (inactive) | -0.312 | -0.179 | -0.586 | -0.542 | -1.18 |
| CC(C)C[C@@H]1NC(=O)[C@H](CC(C)C)NC(=O)[C@@]23C(=O)N[C@@H](Cc4ccccc4)C2[C@H](C)[C@@]2(C)O[C@H]2C3/C=C/CC/C=C/CNC1=O (stereo not given in full) | -0.048 | -3.54 (inactive) | -1.16 (inactive) | 0.126 (inactive) | -0.792 (inactive) | 1.3 | -0.128 | 0.382 | 0.29 | 1.14 |
| C=CCC(OC(C)=O)[C@@H]1[C@@H](N(Cc2cccc3ccccc23)C(=O)Cc2ccc(F)cc2)c2cc(OCCCO)ccc2N1C(=O)Cc1ccc2ccccc2c1 (stereo not given in full) | -0.0893 | -0.288 (inactive) | -0.688 (inactive) | -0.36 (inactive) | 1.17 (inactive) | -0.11 | -0.101 | -0.52 | 0.169 | 0.332 |
| CC1CC/C=C\[C@H]2OC34C=CCN(Cn5nnc6ccccc65)C(=O)[C@H]3N(C(C)CO)C(=O)[C@@H]4C2C(=O)O1 (stereo not given in full) | -0.501 | 0.349 (inactive) | -0.182 (inactive) | -1.03 (inactive) | -0.542 (inactive) | -0.465 | -0.0675 | -0.276 | -1 | -0.362 |
| O=C1NC(=O)C2C1C=CC(C(O)C=Cc1ccc([N+](=O)[O-])cc1)N2Nc1ccccn1 (stereo not given) | 0.421 | 0.931 (inactive) | -1.23 (inactive) | 0.443 (inactive) | -0.28 (inactive) | -0.208 | 0.0694 | 0.151 | 0.13 | 0.809 |
| [N-]=[N+]=NCc1ccccc1C[C@]1(C(=O)N2CCCCC2)N=C(c2ccc(OCCCO)cc2)O[C@H]1c1ccccc1CN=[N+]=[N-] | 0.129 | -4.48 (inactive) | 0.447 (inactive) | 1.88 (inactive) | 0.102 (inactive) | 0.995 | 0.233 | 0.064 | 0.741 | -0.0292 |
| COC(=O)[C@@]1(Cc2ccccc2)[C@H]2c3cc(C(=O)N4CCCC4)n(CCN4CNCC4=O)c3C[C@H]2CN1C(=O)c1ccccc1 | -0.042 | -0.119 (inactive) | 0.351 (inactive) | -0.182 (inactive) | -0.768 (inactive) | 2.04 | 0.202 | -0.0625 | 1.02 | -0.535 |
| C=C(CCCC)/C(=C/C[C@@H](OC(=O)c1ccncc1)c1cccc(OCCO)c1)c1cc(C(=O)OC)ccc1OC | 0.153 | -1.36 (inactive) | -1.04 (inactive) | 13.4 (active) | -1.47 (inactive) | 0.788 | 0.0852 | 1.13 | 0.76 | 1.47 |
| O=C(NCc1ccccc1)c1ccc(Br)cc1[N+](=O)[O-] | 0.146 | -0.214 (inactive) | 0.635 (inactive) | 0.685 (inactive) | -0.554 (inactive) | -0.453 | -0.183 | 0.0031 | -0.232 | 0.0923 |
| C[N+](C)(C)CCCCNC(=O)[C@H]1C[C@H]2C(=O)NCC(=O)N2[C@H]1c1cccc(OCCO)c1 | 0.668 | 0.148 (inactive) | -0.722 (inactive) | 0.419 (inactive) | -0.153 (inactive) | 0.0924 | -0.0044 | 1.21 | 0.961 | 2.17 |
| O=C(CS)NCCCCCCNC(=O)[C@@H]1C[C@@H]2C(=O)N[C@@H](Cc3ccccc3)C(=O)N2[C@@H]1c1ccc(O)cc1 | 0.588 | -0.345 (inactive) | -0.75 (inactive) | -0.537 (inactive) | -0.835 (inactive) | 0.226 | 0.0503 | 1.12 | 1.14 | 1.86 |
| O=C1C2C=CC(C(O)Cc3ccccc3)N(Nc3ccc([N+](=O)[O-])cc3)C2C(=O)N1c1ccccc1 (stereo not given) | 0.331 | -0.219 (inactive) | -0.138 (inactive) | -1.33 (inactive) | -0.0492 (inactive) | 0.355 | 0.46 | 0.187 | 0.222 | -0.166 |
| CCCC[C@@H]1C[C@H]1[C@@H](NC(=O)c1ccccc1)c1ccccc1C(F)(F)F | 0.175 | 0.0018 (inactive) | -0.0632 (inactive) | 1.73 (inactive) | 1.17 (inactive) | 1.84 | 0.319 | -0.113 | 0.322 | -0.654 |
| CC(=O)NCCCC[C@@H]1NC(=O)[C@H]2C[C@@H](C(=O)NCCCCCCN(C)C)[C@@H](c3ccc(O)cc3)N2C1=O | 0.124 | -0.0718 (inactive) | -0.181 (inactive) | 0.281 (inactive) | 0.403 (inactive) | 1.36 | 1.12 | 1.6 | 1.21 | 1.79 |
| CCOC(=O)C[C@H]1[C@H](OC(=O)c2cc3ccccc3oc2=O)[C@@H](NC(=O)C2CCCCC2)c2cc(OCCCO)ccc2N1C(=O)c1ccc2ccccc2n1 | 0.156 | -0.271 (inactive) | -0.686 (inactive) | 6.62 (inactive) | 0.821 (inactive) | 0.449 | -0.0719 | 0.16 | 0.11 | 0.526 |
| C=CCOC(=O)[C@@H]1[C@H]2C(=O)O[C@H](c3ccccc3)[C@H](c3ccccc3)N2[C@H](c2ccc(OCCOC(=O)[C@H]3C[C@H]4C(=O)N[C@@H](CCCCNC(C)=O)C(=O)N4[C@H]3c3ccc(O)cc3)cc2)[C@@]12C(=O)Nc1ccc(I)cc12 | 0.728 | -0.317 (inactive) | 0.645 (inactive) | 0.549 (inactive) | 0.906 (inactive) | 0.0984 | 0.0073 | 1.32 | 1.29 | 2.07 |
| COC(=O)c1ccc(C#CC(NP(=O)(c2ccccc2)c2ccccc2)c2ccccc2)cc1 (stereo not given) | -0.0176 | -0.351 (inactive) | 0.107 (inactive) | -0.372 (inactive) | 1.24 (inactive) | 2.13 | 0.103 | -0.497 | -0.199 | 0.918 |
| C=CCC(OC(C)=O)[C@@H]1[C@@H](N(Cc2cccc3ccccc23)C(=O)c2ccc(C)cc2)c2cc(OCCCO)ccc2N1C(=O)c1ccc(-c2ccccc2)cc1 (stereo not given in full) | -0.0459 | -0.552 (inactive) | 0.528 (inactive) | 0.455 (inactive) | 0.289 (inactive) | 0.425 | -0.0719 | 0.0621 | -0.213 | 0.0891 |
| CCCC=C(CCC)[C@@H](NC(=O)c1ccc(C(F)(F)F)cc1)c1ccccc1 | -0.191 | -3.91 (inactive) | -0.383 (inactive) | 0.962 (inactive) | -0.0536 (inactive) | 0.233 | 0.208 | 0.518 | 0.199 | -0.634 |
| O=C(NCC(F)(F)F)[C@@H]1c2ccccc2C(=O)N(Cc2ccccc2Cl)[C@H]1c1ccc(CO)cc1 | -0.234 | 0.197 (inactive) | 0.072 (inactive) | 0.414 (inactive) | -0.65 (inactive) | -1.38 | -0.176 | -0.495 | 0.986 | -0.59 |
| CCCC=C(CCC)[C@@H](NS(=O)(=O)c1ccc(C(F)(F)F)cc1)c1ccc(-c2ccccc2)cc1 | 0.281 | -2.08 (inactive) | 0.524 (inactive) | -0.372 (inactive) | 0.486 (inactive) | 0.991 | 0.0445 | 0.059 | 0.664 | 0.618 |
| CC(C)NC(=O)[C@@]1(Cc2ccccc2I)c2ccccc2C(=O)N(C2CCCCC2)[C@H]1c1ccc(CO)cc1 | 0.345 | -3.83 (inactive) | -1.09 (inactive) | 0.531 (inactive) | 0.24 (inactive) | 0.999 | 0.122 | 0.457 | 0.559 | 0.28 |
| N#Cc1ccc(NN2C(C(O)CCc3ccccc3)C=CC3C(=O)N(c4ccccc4)C(=O)C32)cc1 (stereo not given) | 0.135 | -0.843 (inactive) | -1.07 (inactive) | -0.905 (inactive) | -0.259 (inactive) | 0.79 | 0.194 | -0.0047 | 0.985 | -0.0548 |
| C#CCNC(/C=C/c1ccccc1)CO (stereo not given) | -0.0285 | 0.171 (inactive) | -0.558 (inactive) | -0.237 (inactive) | 1.39 (inactive) | -0.114 | -0.0846 | 0.304 | 0.443 | 0.448 |
| COc1cc(CO)cc(I)c1O[C@H]1C=C(C(=O)NCCO)C[C@@H](N(CC2CCCCC2)C(=O)c2cc3ccccc3oc2=O)[C@@H]1O | 0.159 | -0.0365 (inactive) | -0.143 (inactive) | 1.13 (inactive) | -1.27 (inactive) | 0.745 | -0.0332 | 0.0653 | 0.0077 | 0.568 |
| COC(=O)[C@@]1(Cc2ccc(OC)cc2)[C@H]2c3cc(C(=O)N(C)C)n(Cc4ccc(C)c(F)c4F)c3C[C@H]2CN1C(=O)c1ccccc1 | 0.109 | -1.49 (inactive) | -0.763 (inactive) | 1.53 (inactive) | 1.24 (inactive) | 0.569 | 0.0179 | -0.124 | -0.0724 | -1.09 |

— PubChem BioAssay
